The text below walks through data of PubChem BioAssay (NCATS).

Where “and” joins values, the source holds several entries; their conditions need not be identical. Equal values may be shown once. Inconclusive results are not listed. Calls of active or inactive are those of the source. Unless noted, the call rests on the fitted dose curve; in most records, active means well fitted curve in the direction sought with a large enough effect; inconclusive means small, poorly fitted or top-dose-only effect, or another doubt; inactive means no such curve, though single readings can be large; an effect the other way counts as inactive or inconclusive.

A short description of assay [1]: Cell Viability - HUV-EC-C (AID 542).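 Further: cells exposed to compound for 40 hours; on the % scale 0 is the no-effect control and ±100 the full control effect; nearly all actives have a fitted effect of over 35% in size.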 To be noted: HUV-EC-C endothelial cell viability, qHTS; series mostly up to 92.2 µM. In outline: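 Decrease in cellular ATP, quantified by luciferase luminescence, reflects toxicity in normal human vascular endothelial HUV-EC-C cells given compound for 40 hr in complete culture medium. Values are AC50s from concentration-response curves.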

Assay [2] in a line: MultiTox-Fluor Cytotoxicity Assay - LYMP1-001 - Live Cells (AID 947).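 Further: 0% = DMSO only and full inhibition = tetraoctylammonium bromide control.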 To be noted: LYMP1-001 lymphoblastoid cells, live-cell protease fluorescence viability; series mostly up to 92.2 µM.
Assay [3] can be described thus: Cell Viability - LYMP2-024 (AID 988).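 Further: plate controls were DMSO only for no effect and 92 µM tetraoctylammonium bromide for full effect; nearly all actives have a fitted effect of over 60% in size.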 The following applies: LYMP2-024 lymphoblastoid cell viability; series mostly up to 92.2 µM. In outline: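 Acute toxicity is measured as concentration-dependent loss of intracellular ATP in a human lymphoblastoid line treated 24 hours at 37 C. Luciferase luminescence quantifies ATP; AC50 values come from standard Hill-equation modelling.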

Assay [4] can be described thus: Cell Viability - LYMP2-026 (AID 989).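 Further: cells exposed to compound for 24 h at 37 °C; on the % scale 0 is the no-effect control and ±100 the full control effect; nearly all actives have a fitted effect of over 50% in size.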 To be noted: LYMP2-026 lymphoblastoid cell viability, qHTS; series mostly up to 92.2 µM. In outline: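 Concentration-dependent loss of intracellular ATP in human lymphoblastoid cells after 24 hr at 37 C, quantified by luciferase luminescence. AC50 derived from standard Hill equation.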
The nature of assay [5]: Cell Viability - LYMP1-002 - Assay at 40 hr (AID 994).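 Further: 0% = DMSO only and full inhibition = 92 µM tetraoctylammonium bromide; nearly all actives have a fitted effect of over 60% in size.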 To be noted: LYMP1-002 lymphoblastoid cell viability; series mostly up to 92.2 µM. In outline:
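Viability in the human lymphoblastoid line was measured as intracellular ATP via CellTiter-Glo after 40 hr compound exposure. Tetraoctylammonium bromide served as positive control.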

For assay [6], the target named is Glucocorticoid receptor (Homo sapiens) (UniProt P04150). The assay can be described thus: qHTS assay for small molecule antagonists of glucocorticoid receptor signaling (AID 588533; active means well fitted inhibition curve with a large enough effect in the signal ratio, with a control signal flat, not every such curve was filed as active; the % refers to the signal ratio;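 further: cells stimulated with 2 nM dexamethasone as agonist; on the % scale 0 is the no-effect control and ±100 the full control effect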). The following applies: HeLa MMTV-bla, GRE beta-lactamase ratio, antagonist mode, 18 h; series mostly up to 76.8 µM. In outline: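 Antagonist-mode qHTS: compound titrations added to GRE-bla HeLa cells, then dexamethasone 2 nM final; 18 h, 37 C. CCF4 FRET fluorescence normalized to dexamethasone and DMSO; IC50 from Hill fit.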
On the technique in general: In qHTS, concentration-response curves come from the screen itself.

For assay [7], the target named is Peroxisome proliferator-activated receptor gamma (Homo sapiens) (UniProt P37231). The assay can be described thus: qHTS assay for small molecule antagonists of peroxisome proliferator-activated receptor gamma signaling (AID 588537; active means well fitted inhibition curve with a large enough effect in the signal ratio, with a control signal flat, not every such curve was filed as active; the % refers to the signal ratio;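 further: reporter cells co-stimulated with 50 nM rosiglitazone agonist during compound treatment; % of control where 0% means no effect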). To be noted: HEK293 PPARg-UAS-bla, beta-lactamase ratio, antagonist mode; series mostly up to 76.8 µM. In outline: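 Step one: plate 3000 HEK293 UAS-bla cells per well in medium with 1% stripped serum and hold 6-6.5 h at 37 C. Step two: add compound and 50 nM agonist for 16 h. Step three: CCF4 loading, fluorescence read.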

The target in assay [8] is Thyroid hormone receptor beta (Homo sapiens) (UniProt P10828). The assay can be described thus: qHTS assay for small molecule agonists of thyroid hormone receptor beta signaling (AID 588545; calls by dose curve). The following applies: TR-UAS-bla GripTite HEK 293, beta-lactamase ratio, agonist mode, 18 h, percent of T3 response, DMSO as zero; series mostly up to 76.7 µM. In outline: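 Agonist-mode beta-lactamase reporter assay, HEK 293 cells, 2% charcoal/dextran FBS; cells plated 4 hrs, compound 18 hrs at 37 C, CCF4 2 hrs RT. Normalized to 10 nM T3 (100%) and DMSO (0%); Hill fit gives EC50, efficacy.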

Assay [9] shares this target. Nature of the assay: qHTS assay for small molecule antagonists of thyroid hormone receptor beta signaling (AID 588547; active means well fitted inhibition curve with a large enough effect in the signal ratio, with a control signal flat, not every such curve was filed as active; the % refers to the signal ratio;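 further: cells stimulated with 0.4 nM T3 agonist during compound exposure; on the % scale 0 is the no-effect control and ±100 the full control effect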). To be noted: TR-UAS-bla HEK293, beta-lactamase ratio, antagonist mode, 18 h. In outline: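 TR-UAS-bla GripTite HEK293 cells in 2% charcoal/dextran FBS medium; compounds 0.59 nM to 92 uM with T3 at 0.4nM final, 18 h at 37 C. Beta-lactamase read by CCF4 fluorescence (460/530 nm); Hill fits gave IC50 and efficacy.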

A short description of assay [10]: qHTS assay for small molecule disruptors of the mitochondrial membrane potential - 1 hr assay (AID 651754; calls by dose curve; further: on the % scale 0 is the no-effect control and ±100 the full control effect; nearly all actives have a fitted effect of over 35% in size). The following applies: series mostly up to 92.2 µM. In outline:
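Steps: seed HepG2 cells and let attach overnight; pin-transfer compound or vehicle; incubate 1 hr at 37C; add Mito-MPS dye for 30 min; read two-channel fluorescence for monomer and aggregate forms.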

Assay [11] is described as follows: qHTS assay for environmental chemicals that activate the Aryl hydrocarbon Receptor (AhR) signaling pathway (AID 651777). Further: nearly all actives have a fitted effect of over 15% in size. Further: potency means the concentration at half of the fitted maximal effect. On activation: % of control where 0% means no effect. The following applies: 1A2-DRE human hepatoma cells, luciferase, 24 h; activation: stronger effect = higher value. In outline:
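Reporter gene assay: hepatoma cells with DRE/CYP1A2-luciferase, 24 hr compound incubation at 37 C, 5% CO2, luminescence after One-Glo (30 min, RT).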

Assay [12] is described as follows: Cell Viability - H-4-II-E (AID 543).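 Further: cells exposed to compound for 40 hours; on the % scale 0 is the no-effect control and ±100 the full control effect; nearly all actives have a fitted effect of over 35% in size.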 To be noted: H-4-II-E rat hepatoma viability; series mostly up to 92.2 µM. In outline:
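Here, cytotoxicity is measured in the rat hepatoma line H-4-II-E as loss of intracellular ATP after 40 hr compound treatment, detected by luciferase luminescence.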

The target of assay [13] is Estrogen receptor (Homo sapiens) (UniProt P03372). The assay can be described thus: qHTS assay for small molecule agonists of estrogen receptor alpha signaling (AID 588514; calls by dose curve;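 further: 0% = vehicle only and 100% = reference agonist; nearly all actives have a fitted effect of over 70% in size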). The following applies: ER-alpha-UAS-bla HEK293, beta-lactamase ratio, 18 h; series mostly up to 76.8 µM. In outline: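 Reporter-gene assay. […] controls beta-lactamase in HEK 293 GripTite cells; after 18 hrs with compound, CCF4 substrate is added for 2 hrs and fluorescence is read.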

A short description of assay [14]: qHTS assay for small molecule agonists of retinoid X receptor alpha signaling (AID 588544; calls by dose curve;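 on activation: 0% = DMSO basal wells and 100% = reference agonist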). To be noted: HEK293T RXRa-UAS-bla, beta-lactamase reporter, 18 h; 530 nm emission.
Assay [15] concerns the target Retinoic acid receptor RXR-alpha (Homo sapiens) (UniProt P19793). The assay is described as above. To be noted: HEK293T RXRa-UAS-bla, beta-lactamase reporter, 18 h; series mostly up to 76.7 µM.
Assay [16] can be described thus: qHTS assay for small molecule agonists of the antioxidant response element (ARE) signaling pathway (AID 651741; active means well fitted activation curve with a large enough effect in the signal ratio; the % refers to the signal ratio; further: potency means the concentration at half of the fitted maximal effect; on activation: % of control where 0% means no effect). To be noted: HepG2 ARE-bla reporter, beta-lactamase FRET ratio, 16 h; series mostly up to 96 µM. In outline: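 HepG2 ARE-bla cells plated at 2,000 cells/well and incubated 5 h at 37 C/5% CO2 received 23 nL compound in DMSO. After 16 h at 37 C, LiveBLAzer B/G FRET substrate was applied for 2 h at room temperature and fluorescence read.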

The nature of assay [17]: qHTS assay for small molecule agonists of the antioxidant response element (ARE) signaling pathway measured by Nrf2-dependant transcriptional activity (AID 720636; active means well fitted curve in the direction sought with a large enough effect in the repeat runs; an effect the other way counts as inactive or inconclusive;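 further: HepG2 cells with an ARE-driven luciferase reporter; % of control where 0% means no effect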). To be noted: ARE-luc HepG2, Nrf2 luciferase reporter, 16 h; series mostly up to 92.4 µM. In outline:
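Nrf2-dependent transcription is measured in ARE-luc HepG2 cells: compound is applied for 16 hr at 37 C after a 6 hr attachment period, and luciferase activity is quantified by luminescence using ONE-Glo.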

A short description of assay [18]: qHTS assay for small molecule antagonists of the retinoid-related orphan receptor gamma (ROR-gamma) signaling pathway - cell viability counter screen (AID 720652; active means well fitted curve in the direction sought with a large enough effect in the repeat runs; an effect the other way counts as inactive or inconclusive;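 further: CHO reporter cells with doxycycline-induced ROR-gamma expression; compound exposure lasted 16 hr before ATP read; on the % scale 0 is the no-effect control and ±100 the full control effect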). To be noted: RORgamma reporter cell line viability counter screen; series mostly up to 92.2 µM. In outline:
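Cytotoxicity is quantified via intracellular ATP (CellTiter-Glo luminescence) in doxycycline-induced CHO ROR response element-luciferase reporter cells treated with compound for 16 hr at 37 C, 5% CO2.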

Assay [19] concerns the target Nuclear receptor subfamily 1 group I member 2 (Rattus norvegicus) (UniProt Q9R1A7). Nature of the assay: qHTS assay for small molecule activators of the rat pregnane X receptor (rPXR) signaling pathway (AID 651751; call rule not given here; further: 0% is about no effect). To be noted: rPXR reporter cells, luciferase (One-Glo), 24 h.
The nature of assay [20]: qHTS assay for small molecule activators of the human pregnane X receptor (PXR) signaling pathway (AID 720659; call rule not given here; further: 0% is about no effect). The following applies: DPX-2 HepG2 CYP3A4-luciferase, 24 h; series mostly up to 92.3 µM.

Peroxisome proliferator-activated receptor gamma (Homo sapiens), sequence (P37231 whole entry, looked up): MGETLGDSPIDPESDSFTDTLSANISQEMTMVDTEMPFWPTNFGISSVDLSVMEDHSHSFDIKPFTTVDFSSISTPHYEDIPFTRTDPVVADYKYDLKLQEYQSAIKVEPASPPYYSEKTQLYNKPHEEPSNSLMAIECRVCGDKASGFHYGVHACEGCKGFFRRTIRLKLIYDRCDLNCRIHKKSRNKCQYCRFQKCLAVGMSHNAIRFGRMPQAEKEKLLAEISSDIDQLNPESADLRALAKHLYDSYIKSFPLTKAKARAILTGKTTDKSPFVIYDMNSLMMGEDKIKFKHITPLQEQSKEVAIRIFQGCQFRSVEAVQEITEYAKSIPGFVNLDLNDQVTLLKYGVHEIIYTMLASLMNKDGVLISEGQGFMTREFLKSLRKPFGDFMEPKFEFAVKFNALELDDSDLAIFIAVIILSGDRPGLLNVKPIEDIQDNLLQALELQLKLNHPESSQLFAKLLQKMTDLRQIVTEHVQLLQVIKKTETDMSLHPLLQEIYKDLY
Glucocorticoid receptor (Homo sapiens), sequence (P04150 whole entry, looked up): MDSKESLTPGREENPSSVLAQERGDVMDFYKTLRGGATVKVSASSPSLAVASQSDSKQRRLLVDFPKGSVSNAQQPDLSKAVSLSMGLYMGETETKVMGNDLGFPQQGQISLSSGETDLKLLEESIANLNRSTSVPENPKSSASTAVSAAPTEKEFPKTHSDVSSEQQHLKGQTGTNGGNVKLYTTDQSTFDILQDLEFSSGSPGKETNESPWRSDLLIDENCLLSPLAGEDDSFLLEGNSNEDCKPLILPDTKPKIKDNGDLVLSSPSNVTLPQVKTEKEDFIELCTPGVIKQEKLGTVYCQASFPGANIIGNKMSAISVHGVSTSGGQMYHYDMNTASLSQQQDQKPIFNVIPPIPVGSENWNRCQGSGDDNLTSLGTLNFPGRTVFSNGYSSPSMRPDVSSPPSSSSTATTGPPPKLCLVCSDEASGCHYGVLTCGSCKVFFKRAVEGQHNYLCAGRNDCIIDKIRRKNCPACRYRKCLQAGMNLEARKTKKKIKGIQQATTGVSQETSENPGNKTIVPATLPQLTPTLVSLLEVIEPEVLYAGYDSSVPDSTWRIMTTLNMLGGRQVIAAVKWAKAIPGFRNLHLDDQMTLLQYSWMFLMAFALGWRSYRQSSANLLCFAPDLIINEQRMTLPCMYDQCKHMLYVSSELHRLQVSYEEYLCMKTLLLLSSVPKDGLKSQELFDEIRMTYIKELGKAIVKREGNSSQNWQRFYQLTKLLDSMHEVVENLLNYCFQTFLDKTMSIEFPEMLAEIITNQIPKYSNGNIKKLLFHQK
Thyroid hormone receptor beta (Homo sapiens), sequence (P10828 whole entry, looked up): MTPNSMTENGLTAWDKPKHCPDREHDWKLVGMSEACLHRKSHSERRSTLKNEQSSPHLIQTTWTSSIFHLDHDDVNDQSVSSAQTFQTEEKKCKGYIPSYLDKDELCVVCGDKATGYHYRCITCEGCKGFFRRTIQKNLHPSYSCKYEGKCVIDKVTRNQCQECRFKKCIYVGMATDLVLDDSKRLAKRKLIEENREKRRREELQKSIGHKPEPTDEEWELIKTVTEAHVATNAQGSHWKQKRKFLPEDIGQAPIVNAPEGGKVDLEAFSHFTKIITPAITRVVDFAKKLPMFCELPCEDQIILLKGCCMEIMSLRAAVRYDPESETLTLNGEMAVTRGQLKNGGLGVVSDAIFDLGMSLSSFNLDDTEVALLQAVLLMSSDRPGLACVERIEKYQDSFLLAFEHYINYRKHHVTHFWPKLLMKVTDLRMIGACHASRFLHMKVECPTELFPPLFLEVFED
Retinoic acid receptor RXR-alpha (Homo sapiens), sequence (P19793 whole entry, looked up): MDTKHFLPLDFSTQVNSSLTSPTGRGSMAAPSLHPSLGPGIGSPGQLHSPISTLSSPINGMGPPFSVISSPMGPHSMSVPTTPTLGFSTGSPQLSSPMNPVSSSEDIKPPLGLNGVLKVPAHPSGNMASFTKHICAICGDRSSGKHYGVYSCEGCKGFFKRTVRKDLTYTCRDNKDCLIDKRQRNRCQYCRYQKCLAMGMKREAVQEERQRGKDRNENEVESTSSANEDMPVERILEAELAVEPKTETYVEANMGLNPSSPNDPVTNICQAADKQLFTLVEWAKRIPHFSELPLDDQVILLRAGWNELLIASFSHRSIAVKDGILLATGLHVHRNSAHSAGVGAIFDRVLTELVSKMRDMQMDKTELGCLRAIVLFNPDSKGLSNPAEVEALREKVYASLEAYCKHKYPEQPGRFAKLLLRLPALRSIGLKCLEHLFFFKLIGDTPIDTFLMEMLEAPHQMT
Estrogen receptor (Homo sapiens), sequence (P03372 whole entry, looked up): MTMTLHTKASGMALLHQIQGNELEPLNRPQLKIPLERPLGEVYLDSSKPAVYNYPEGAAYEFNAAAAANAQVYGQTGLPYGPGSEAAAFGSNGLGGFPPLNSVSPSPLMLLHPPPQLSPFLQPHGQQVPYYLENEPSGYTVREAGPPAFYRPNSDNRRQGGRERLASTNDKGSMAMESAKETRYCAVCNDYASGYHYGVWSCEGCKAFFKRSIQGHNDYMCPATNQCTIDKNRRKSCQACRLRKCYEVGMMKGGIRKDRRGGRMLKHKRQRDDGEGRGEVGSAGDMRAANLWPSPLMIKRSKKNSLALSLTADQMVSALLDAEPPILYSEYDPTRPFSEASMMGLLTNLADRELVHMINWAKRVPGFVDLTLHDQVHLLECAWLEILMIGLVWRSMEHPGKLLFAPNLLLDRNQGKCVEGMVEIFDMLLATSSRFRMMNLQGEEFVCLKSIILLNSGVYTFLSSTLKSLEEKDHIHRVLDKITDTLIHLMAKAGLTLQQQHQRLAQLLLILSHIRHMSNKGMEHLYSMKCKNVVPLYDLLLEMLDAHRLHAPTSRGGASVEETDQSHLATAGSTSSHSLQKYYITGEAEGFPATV
Nuclear receptor subfamily 1 group I member 2 (Rattus norvegicus), sequence (Q9R1A7 whole entry, looked up): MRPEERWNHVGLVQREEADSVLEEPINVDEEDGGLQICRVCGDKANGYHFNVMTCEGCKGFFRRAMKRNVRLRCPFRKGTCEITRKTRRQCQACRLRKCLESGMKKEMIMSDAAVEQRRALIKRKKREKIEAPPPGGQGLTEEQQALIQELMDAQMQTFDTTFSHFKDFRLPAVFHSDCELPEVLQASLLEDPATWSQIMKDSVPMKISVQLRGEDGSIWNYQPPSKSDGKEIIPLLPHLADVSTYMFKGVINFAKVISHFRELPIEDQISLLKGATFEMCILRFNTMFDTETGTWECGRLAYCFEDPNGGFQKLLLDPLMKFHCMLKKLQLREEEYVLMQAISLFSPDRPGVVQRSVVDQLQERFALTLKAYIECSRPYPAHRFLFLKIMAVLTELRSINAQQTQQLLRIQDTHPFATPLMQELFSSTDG

For `COc1cc(/C=C/c2ccccc2)oc(=O)c1`, the call in [1], in assay [7] and in [8] was inactive. In addition, the Potency result in [2], in assay [3], in assay [4], in [5], in [6] and in assay [10] was “inactive” each time. The activity change % (negative = inhibition) in assay [9] is -8.32% (inactive). Further, the Potency in [11] was 7.08 µM (active).
Take `CCCCCCCCCCCCCC(=O)O`: the outcome in assay [1], in [7], in [15], in assay [8] and in assay [20] was inactive. The Potency result in [12], in assay [3], in assay [4], in assay [5], in [13] and in assay [6] was “inactive” each time. Besides, the Potency result in assay [16], in [10], in [17] and in [18] was “inactive” throughout. For the same molecule, the max response is 12.8% and -5.45% in assay [14]; -0.081% (inactive) and -5.28% (inactive) in [19]. Further, the activity change % (negative = inhibition) in assay [9] was 8.19% (inactive) and 13.5% (inactive). The activation in assay [11] was -0.758% (inactive) and 0.233% (inactive).
For the molecule `COc1ccc(/C=C/c2cc(OC)cc(=O)o2)cc1`, the Potency result in assay [12], in [2], in [3], in assay [4], in assay [5] and in assay [13] was “inactive” in each case. Besides, the Potency result in [10] and in assay [18] was “inactive” each time. Besides, in [8], the outcome was inactive. Further, the Potency is 1.88 µM (active) in assay [16] and 10 µM (active) in assay [11].
As to `O=C(O)c1ccccc1`, the result in assay [1], in assay [7], in assay [15] and in assay [20] was inactive. Besides, the Potency entry in [12], in assay [2], in [3], in assay [4], in [5] and in assay [13] was “inactive” in each case. Moreover, the Potency entry in assay [16], in [17] and in [18] was “inactive” each time. Moreover, the values for the max response in assay [14] and in assay [19] were -9.66% and -2.75% (inactive), respectively.
Regarding `C=C(C)C1CC=C(C)C(O)C1` (configuration not stated), the result in assay [1], in [7], in assay [15], in [8] and in assay [20] was inactive. In addition, the Potency result in assay [12], in assay [2], in assay [3], in assay [4], in assay [5] and in [13] was “inactive” throughout. For the same molecule, the Potency result in assay [6], in [10], in assay [17] and in assay [18] was “inactive” throughout. Also, the values for the max response in [14] and in [19] were -1.36% and 2.42% (inactive), respectively. For the same molecule, in assay [9], the activity change % (negative = inhibition) was 0.818% (inactive).
As to `C=CC(C)(CCC=C(C)C)OC(C)=O` (configuration not stated), the Potency result in assay [13], in [6], in assay [16] and in [17] was “inactive” throughout. Besides, the outcome in [7], in [15], in assay [8] and in [20] was inactive. Moreover, the max response in assay [14] is -5.34%; in assay [19], 1.82% (inactive).
With `C=CC(=C)CCC=C(C)C`, the molecule was classed as inactive in assay [1], in [15] and in assay [20]. The Potency entry in [12], in [2], in [3], in assay [4], in [5] and in [13] was “inactive” throughout. In addition, the Potency entry in [6], in assay [16], in [10], in assay [17] and in assay [18] was “inactive” throughout. In addition, the max response was 1.9% in assay [14] and 2.22% (inactive) in assay [19]. The activity change % (negative = inhibition) in [9] is 9.36% (inactive). In assay [11], the activation is 0.322% (inactive).
